PMC7862700, “An all-to-all approach to the identification of sequence-specific readers for epigenetic DNA modifications on cytosine”

Experiments:
Test in all cases: DAPPL (digital affinity profiling via proximity ligation, sequencing); 10 mM Tris-HCl pH 7.5, 50 mM NaCl, 1 mM DTT, 4% glycerol, room temperature, 30 min; GST-TFs on glutathione beads, 16-mer random dsDNA library, 0.1% formaldehyde crosslink after washing; high values mean tight binding
FEV = target: T1, FEV (Homo sapiens, UniProt Q99581 1-238); conditions: protein: recombinant; tags: N-terminal GST; dsDNA, one strand shown
T1 sequence: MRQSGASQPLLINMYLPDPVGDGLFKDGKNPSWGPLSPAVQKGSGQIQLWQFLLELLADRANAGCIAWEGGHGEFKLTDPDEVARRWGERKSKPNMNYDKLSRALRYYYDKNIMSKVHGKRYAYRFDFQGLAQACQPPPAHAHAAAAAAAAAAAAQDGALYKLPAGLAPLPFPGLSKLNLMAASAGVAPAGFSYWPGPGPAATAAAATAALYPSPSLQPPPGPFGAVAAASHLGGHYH
Procedure, shortened: (§1)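 Sequencing on an Illumina NextSeq500 followed washing, crosslinking with 0.1% formaldehyde, proximity ligation (BsaI/T4 ligase, 1 h, 37 °C) and PCR amplification of pools that had been incubated for 30 min at room temperature with 200 nmole of a random double-stranded 16-mer DNA library in Tris/NaCl/DTT/glycerol buffer. Each pool held DNA-barcoded human transcription factors, expressed in yeast as GST fusions and captured on glutathione beads, plus a tag-only sample. Binding signal is a hexamer's read frequency for a factor divided by its frequency in the tag-only sample.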

ETV5 = ETV5 (Homo sapiens, UniProt P41161 1-510); conditions: protein: recombinant; tags: N-terminal GST; dsDNA, one strand shown
Procedure, shortened: as §1

HSF1 = HSF1 (Homo sapiens, UniProt Q00613 1-529); conditions: protein: recombinant; tags: N-terminal GST; chain copies: 3; dsDNA, one strand shown
Procedure, shortened: as §1

SPIC = target: T2, SPIC (Homo sapiens, UniProt Q8N5J4 1-248); conditions: protein: recombinant; tags: N-terminal GST; dsDNA, one strand shown
T2 sequence: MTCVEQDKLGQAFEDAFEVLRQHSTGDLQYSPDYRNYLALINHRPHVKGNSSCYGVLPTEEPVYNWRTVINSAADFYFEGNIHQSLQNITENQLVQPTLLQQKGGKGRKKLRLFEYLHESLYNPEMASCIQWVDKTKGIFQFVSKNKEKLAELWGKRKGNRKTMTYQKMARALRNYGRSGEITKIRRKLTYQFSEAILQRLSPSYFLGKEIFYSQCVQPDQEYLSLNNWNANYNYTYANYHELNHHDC
Procedure, shortened: as §1

ELF4 = ELF4 (Homo sapiens, UniProt Q99607 1-663); conditions: protein: recombinant; tags: N-terminal GST; dsDNA, one strand shown
Procedure, shortened: as §1

ELK4 = target: T3, ELK4 (Homo sapiens, UniProt P28324-2 1-405); conditions: protein: recombinant; tags: N-terminal GST; dsDNA, one strand shown
T3 sequence: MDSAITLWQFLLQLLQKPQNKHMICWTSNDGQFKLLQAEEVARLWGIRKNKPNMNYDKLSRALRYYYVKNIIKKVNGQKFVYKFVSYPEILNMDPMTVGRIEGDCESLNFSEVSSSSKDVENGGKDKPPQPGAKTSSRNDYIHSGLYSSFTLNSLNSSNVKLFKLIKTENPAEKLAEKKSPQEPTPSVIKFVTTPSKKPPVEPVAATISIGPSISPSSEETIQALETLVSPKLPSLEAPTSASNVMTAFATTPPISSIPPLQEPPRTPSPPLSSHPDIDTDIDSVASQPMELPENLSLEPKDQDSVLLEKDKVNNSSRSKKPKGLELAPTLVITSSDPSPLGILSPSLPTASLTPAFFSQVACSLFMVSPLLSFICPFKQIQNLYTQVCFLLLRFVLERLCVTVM
Procedure, shortened: as §1

ETV2 = target: T4, ETV2 (Homo sapiens, UniProt O00321 1-342); conditions: protein: recombinant; tags: N-terminal GST; dsDNA, one strand shown
T4 sequence: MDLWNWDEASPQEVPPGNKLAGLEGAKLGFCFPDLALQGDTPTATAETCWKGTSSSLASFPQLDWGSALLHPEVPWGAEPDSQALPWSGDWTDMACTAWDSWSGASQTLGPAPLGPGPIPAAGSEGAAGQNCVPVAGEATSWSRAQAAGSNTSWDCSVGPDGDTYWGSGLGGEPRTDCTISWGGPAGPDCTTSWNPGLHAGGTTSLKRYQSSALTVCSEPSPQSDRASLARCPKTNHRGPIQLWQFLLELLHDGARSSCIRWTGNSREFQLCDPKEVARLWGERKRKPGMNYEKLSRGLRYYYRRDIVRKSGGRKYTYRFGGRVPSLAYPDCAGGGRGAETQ
Procedure, shortened: as §1

ELF3 = target: T5, ELF3 (Homo sapiens, UniProt P78545 1-371); conditions: protein: recombinant; tags: N-terminal GST; dsDNA, one strand shown
T5 sequence: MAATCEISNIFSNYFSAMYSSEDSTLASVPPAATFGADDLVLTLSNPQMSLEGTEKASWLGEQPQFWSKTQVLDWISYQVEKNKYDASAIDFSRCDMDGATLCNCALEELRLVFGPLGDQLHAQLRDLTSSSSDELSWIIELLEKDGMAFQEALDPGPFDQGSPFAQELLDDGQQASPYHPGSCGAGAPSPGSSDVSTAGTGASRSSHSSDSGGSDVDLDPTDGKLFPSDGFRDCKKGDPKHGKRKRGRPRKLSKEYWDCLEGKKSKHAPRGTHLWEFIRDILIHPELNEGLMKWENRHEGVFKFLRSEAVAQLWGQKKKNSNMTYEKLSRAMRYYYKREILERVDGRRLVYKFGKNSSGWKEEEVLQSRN
Procedure, shortened: as §1

CRX = CRX (Homo sapiens, UniProt O43186 1-299); conditions: protein: recombinant; tags: N-terminal GST; dsDNA, one strand shown
Procedure, shortened: as §1

ETV1 = ETV1 (Homo sapiens, UniProt P50549 1-477); conditions: protein: recombinant; tags: N-terminal GST; dsDNA, one strand shown
Procedure, shortened: as §1

Sequence of HSF1 (Q00613 whole entry): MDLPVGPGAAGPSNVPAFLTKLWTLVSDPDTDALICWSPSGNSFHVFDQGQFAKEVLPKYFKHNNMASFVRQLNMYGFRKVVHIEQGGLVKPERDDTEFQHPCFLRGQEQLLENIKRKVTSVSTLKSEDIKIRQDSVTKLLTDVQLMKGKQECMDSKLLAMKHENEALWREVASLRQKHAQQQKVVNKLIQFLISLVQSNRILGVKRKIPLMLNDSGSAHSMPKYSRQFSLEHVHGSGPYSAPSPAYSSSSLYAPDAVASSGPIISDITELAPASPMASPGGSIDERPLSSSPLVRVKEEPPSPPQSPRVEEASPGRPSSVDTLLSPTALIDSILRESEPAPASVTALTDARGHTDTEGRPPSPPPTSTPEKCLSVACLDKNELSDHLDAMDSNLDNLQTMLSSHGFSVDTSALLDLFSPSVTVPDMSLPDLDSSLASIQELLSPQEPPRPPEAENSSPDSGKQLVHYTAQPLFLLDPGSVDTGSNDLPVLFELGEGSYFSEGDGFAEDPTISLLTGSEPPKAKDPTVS
Sequence of ELF4 (Q99607 whole entry): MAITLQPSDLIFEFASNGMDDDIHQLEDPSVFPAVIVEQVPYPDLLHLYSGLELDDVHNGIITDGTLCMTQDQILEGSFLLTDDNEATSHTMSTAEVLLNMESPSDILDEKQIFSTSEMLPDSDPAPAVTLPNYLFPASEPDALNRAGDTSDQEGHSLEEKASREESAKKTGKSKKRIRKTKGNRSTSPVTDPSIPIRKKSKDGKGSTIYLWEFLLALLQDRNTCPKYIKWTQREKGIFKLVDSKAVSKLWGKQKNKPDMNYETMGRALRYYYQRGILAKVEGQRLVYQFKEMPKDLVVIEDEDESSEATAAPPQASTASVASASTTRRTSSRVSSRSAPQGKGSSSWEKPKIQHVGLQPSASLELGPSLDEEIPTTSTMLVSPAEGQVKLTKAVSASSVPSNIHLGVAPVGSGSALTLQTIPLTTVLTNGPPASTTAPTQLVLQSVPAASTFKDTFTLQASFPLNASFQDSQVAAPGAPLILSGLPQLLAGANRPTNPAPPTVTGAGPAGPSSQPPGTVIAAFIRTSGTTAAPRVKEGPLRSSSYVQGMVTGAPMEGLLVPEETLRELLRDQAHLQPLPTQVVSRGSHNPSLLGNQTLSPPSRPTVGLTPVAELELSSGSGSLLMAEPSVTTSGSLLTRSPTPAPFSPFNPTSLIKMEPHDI
Sequence of CRX (O43186 whole entry): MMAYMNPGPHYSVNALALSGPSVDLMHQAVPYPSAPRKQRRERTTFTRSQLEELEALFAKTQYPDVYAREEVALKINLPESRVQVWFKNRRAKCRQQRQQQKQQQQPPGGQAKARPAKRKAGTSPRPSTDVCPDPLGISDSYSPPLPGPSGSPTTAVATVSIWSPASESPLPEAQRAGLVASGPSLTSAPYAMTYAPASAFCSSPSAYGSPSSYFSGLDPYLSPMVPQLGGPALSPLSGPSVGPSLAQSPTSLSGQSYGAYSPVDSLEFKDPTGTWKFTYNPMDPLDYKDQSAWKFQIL
Sequence of ETV1 (P50549 whole entry): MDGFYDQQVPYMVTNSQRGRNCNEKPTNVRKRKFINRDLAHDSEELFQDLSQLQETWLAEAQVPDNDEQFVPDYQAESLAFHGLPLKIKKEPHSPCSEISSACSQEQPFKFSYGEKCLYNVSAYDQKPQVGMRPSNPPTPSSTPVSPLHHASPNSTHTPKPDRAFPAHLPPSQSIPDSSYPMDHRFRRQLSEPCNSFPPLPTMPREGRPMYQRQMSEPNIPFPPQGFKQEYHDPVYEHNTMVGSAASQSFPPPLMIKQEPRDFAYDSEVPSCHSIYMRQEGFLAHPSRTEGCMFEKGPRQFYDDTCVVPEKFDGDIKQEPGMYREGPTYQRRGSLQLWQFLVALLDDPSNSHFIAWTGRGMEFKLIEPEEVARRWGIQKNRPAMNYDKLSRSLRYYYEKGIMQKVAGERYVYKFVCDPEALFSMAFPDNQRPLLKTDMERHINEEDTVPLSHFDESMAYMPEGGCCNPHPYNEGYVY
Sequence of ETV5 (P41161 whole entry): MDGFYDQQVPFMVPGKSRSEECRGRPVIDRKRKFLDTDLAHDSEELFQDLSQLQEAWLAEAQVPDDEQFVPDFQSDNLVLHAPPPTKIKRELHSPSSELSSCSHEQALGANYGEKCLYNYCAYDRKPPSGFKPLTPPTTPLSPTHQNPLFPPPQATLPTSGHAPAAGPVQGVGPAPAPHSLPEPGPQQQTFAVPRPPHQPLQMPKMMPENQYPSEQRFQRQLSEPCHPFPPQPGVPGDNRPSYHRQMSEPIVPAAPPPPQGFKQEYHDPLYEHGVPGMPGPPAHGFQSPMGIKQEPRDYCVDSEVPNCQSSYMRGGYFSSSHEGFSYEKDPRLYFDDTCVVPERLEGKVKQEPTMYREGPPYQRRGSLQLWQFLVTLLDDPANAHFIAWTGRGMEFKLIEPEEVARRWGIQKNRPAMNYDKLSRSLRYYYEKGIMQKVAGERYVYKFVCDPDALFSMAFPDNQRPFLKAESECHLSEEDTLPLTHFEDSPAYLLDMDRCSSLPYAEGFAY

ATGCCT
binding signal (FEV): 1.35 fold enrichment (6-mer frequency, TF over GST control)
binding signal (ETV5): 1.41 fold enrichment (6-mer frequency, TF over GST control)
binding signal (HSF1): 1.13 fold enrichment (6-mer frequency, TF over GST control)
binding signal (SPIC): 1.55 fold enrichment (6-mer frequency, TF over GST control)
binding signal (ELF4): 1.29 fold enrichment (6-mer frequency, TF over GST control)
binding signal (ELK4): 1.49 fold enrichment (6-mer frequency, TF over GST control)
binding signal (ETV2): 1.2 fold enrichment (6-mer frequency, TF over GST control)
binding signal (ELF3): 1.4 fold enrichment (6-mer frequency, TF over GST control)
binding signal (CRX): 1.28 fold enrichment (6-mer frequency, TF over GST control)
binding signal (ETV1): 1.33 fold enrichment (6-mer frequency, TF over GST control)
